# Screening data (PubChem)
# The list is not random: actives were taken first. Their share in the collection is about 4.8%.
# NALP1 inh = blocks the NALP1 inflammasome reconstituted in yeast; S. cerevisiae NALP1/ASC/caspase-1 growth, X-gal OD620, 72 h; inhibition, % at 10 µM; 0.61% of 280,000 active; AID 2071; in the data active means inhibition mostly above about 24%, no sharp cut-off; inactive means mostly below about 32%
# tim10-1 inh = inhibits growth of tim10-1 mutant yeast; AID 463190; S. cerevisiae tim10-1 ts strain growth, BacTiter-Glo, 24 h; inhibition, % at 20 µM; 2.2% of 330,000 active;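 active means inhibition of at least 40%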;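 further: mutant grown at 25 °C; 0% = DMSO wells with yeast and 100% = wells holding no yeast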
# TIM10 inh = inhibits growth of TIM10 yeast strain. S. cerevisiae TIM10 strain growth, BacTiter-Glo luminescence, 24 h. inhibition, % at 10 µM. 1.4% of 330,000 active. AID 463195;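 active means inhibition of 40% or more at the single tested concentration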;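 further: wild-type TIM10 isogenic control strain grown at permissive 25 °C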
# PfHsp90 set2 = inhibits growth of yeast expressing Plasmodium falciparum Hsp90; S. cerevisiae expressing PfHsp90, BacTiter-Glo ATP, 48 h; yeast lacking PDR1 and PDR3 efflux regulators; inhibition, % at 9.4 µM; 0.32% of 310,000 active; AID 504621;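 active means every replicate shows inhibition above about 80%, whatever the replicate mean, limit read from the data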;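 further: 0% = DMSO neutral controls and 100% = 20 µM radicicol positive controls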
# SKKanGAS inh = blocks kanamycin growth of S. pyogenes SKKanGAS strain | BacTiter-Glo, 6 h | 1.3% of 300,000 active | inhibition, % at 7.5 µM | AID 1662;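 active means mean replicate score, as percent of positive control median, at least 50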;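 further: strain carries kanamycin resistance gene driven by streptokinase promoter and grows in 40 µg/ml kanamycin; loss of luminescence reflects streptokinase promoter inhibition or plain growth inhibition; 0% = median of DMSO wells and 100% = positive control at its reference dose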
# tim23-1 inh = inhibits growth of tim23-1 mutant yeast; S. cerevisiae tim23-1 growth, BacTiter-Glo luminescence, 24 h; inhibition, % at 20 µM; 1.3% of 330,000 active;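 active means growth inhibition of the mutant yeast at or above 50%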;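 further: temperature-sensitive mutant grown at 25 °C; plate controls were DMSO-treated mutant yeast for no effect and medium wells lacking yeast for full effect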
# * hit, by the source's call; . = not tested or not shown; ! = not confirmed by another sample.
SMILES,NALP1 inh,tim10-1 inh,TIM10 inh,PfHsp90 set2,SKKanGAS inh,tim23-1 inh
Cc1cc(=O)c(C(=O)O)nn1-c1cccc(C(F)(F)F)c1,19,4,-8,-7,-1,-5
CC(=O)[C@]1(O)Cc2c(O)c3c(c(O)c2[C@@H](O[C@H]2C[C@H](N)[C@H](O)[C@H](C)O2)C1)C(=O)c1ccccc1C3=O,.,23,-10,.,104*,49
COCC(=O)Nc1sc2c(c1C(=O)OC)CCCC2,-75,30,12,14,-4,35
CCCC(=O)N1CCN(c2nnc(-c3ccccc3)c3ccccc23)CC1,2,-30,-33,11,-5,-14
NS(=O)(=O)c1ccc(CCNC(=O)c2cc(-c3ccccn3)nc3ccc(Br)cc23)cc1,41*,-39,-17,-5,19,-52
C/C(=N\Nc1ccc(Cl)c(C(=O)O)c1)c1ccc(Br)s1,4,10,8,4,58*,7
COC(=O)c1ccc(Oc2ccc(S(=O)(=O)N3CCCCC3)cc2N)cc1,56*,13,2,10,0,21
O=S(=O)(c1ccccc1)N1CCN=C1SCc1c(F)cccc1Cl,21,17,-7,-1,64*,30
Cc1cccc(NC(=S)N/N=C/c2cccc(O)c2)c1C,-9,24,31,4,1,14
CCc1cc(=S)n2c([nH]c3ccccc32)c1C#N,1,20,15,47,35,18
CCCCOC(=O)c1ccccc1N1C(=O)C2C3CCC(C3)C2C1=O (stereo not drawn),4,2,8,5,-1,23
COC(=O)CSc1nnc(NC(=O)C2CC(=O)N(c3ccc(F)cc3)C2)s1 (stereo not drawn),12,22,2,-2,50*,15
O=C(Nc1ccccc1F)NC1CCCCCCC1,8,23,12,7,50*,29
CC(C)NC(=O)c1ccccc1NC(=O)CCS(=O)(=O)Cc1ccccc1,-22,-8,-5,-6,-1,12
Cc1ccc(C(=O)NNC(=O)Cc2csc(-c3csc(C)n3)n2)cc1,-2,-11,1,3,-2,5
c1ccc(-c2nc(N3CCCCCC3)c3ccccc3n2)nc1,9,0,24,.,109*,-22
Cc1nc2cc(NC(=O)NCCCO)ccc2o1,29*,-20,-1,-12,3,16
O=C1C(Cc2c[nH]c3ccccc23)NC(=S)N1C1CCCCC1 (stereo not drawn),0,-34,10,-43,.,20
O=C(N=Nc1c(O)[nH]c2ccc(F)cc12)c1ccc(NS(=O)(=O)c2cccs2)cc1,.,0,-9,13,.,-2
CCOC(=O)C1=C(C)N=c2s/c(=C\c3ccc(OCC(=O)O)cc3)c(=O)n2C1c1ccccc1OC (stereo not drawn),15,16,0,8,19,10
O=C(COc1ccccc1-c1ccccc1)N/N=C/c1cccc2ccccc12,10,19,21,-14,44,10
O=C(NNc1nc2ccccc2s1)Nc1ccc(F)cc1,.,28,10,-72,-6,0
C#Cc1ccc([C@H]2C=C(C(=O)N3CCN(Cc4ccccc4)CC3)O[C@@H](OCC)[C@@H]2CCCO)cc1,10,18,11,-1,5,15
COCCNC(=O)/C(C#N)=C/c1ccc(C(=O)O)cc1,3,0,4,28,6,-7
Cc1ccccc1C(=O)Nc1cccc(NC(=O)c2ccc(-c3ccc(Br)cc3)o2)c1,13,-3,23,-5,18,11
SMILES,NALP1 inh,tim10-1 inh,TIM10 inh,PfHsp90 set2,SKKanGAS inh,tim23-1 inh
CCCOc1ccc(/C=C/c2c([N+](=O)[O-])c(=O)n(C)c(=O)n2C)cc1,.,-1,4,-11,50*,-9
Cc1cc(=O)oc2c(C)cc(C(C)(C)C)cc12,.,.,.,-58,.,.
O=c1oc2cc(O)ccc2s1,.,-8,-1,18,-3,-4
COc1cccc2c1C(=O)c1c(O)c3c(c(O)c1C2=O)C[C@@](O)(C(=O)CO)C[C@@H]3O[C@H]1C[C@H](N)[C@@H](O)[C@H](C)O1,.,-13,-20,-30,108*,36
COc1c(N2CCN(C(=S)NC3CC4CCC3C4)C(C)C2)c(F)cc2c(=O)c(C(=O)O)cn(C3CC3)c12 (stereo not drawn),2,12,12,-13,101*,16
CCN(CC)c1ccc(C(=O)OCc2cc(=O)oc3cc(O)ccc23)cc1,13,10,-6,-2,51*,1
COc1cccc(OCCc2c(C)n[nH]c2C)c1,8,14,10,-5,6,10
Cc1cccc(C)c1OC(=O)C(c1ccccc1)c1ccccc1,20,13,26,-4,71*,16
O=C(NC1CCCC1)c1cc(-c2cccs2)on1,16,2,-6,4,-5,16
COc1ccc(/C=C/c2nc3cc(-c4ccccc4)ccc3o2)cc1O,33,6,23,-18,88*,33
Cc1ccc(-c2nnc(N3CCN(C(=O)COc4ccccc4)CC3)c3ccccc23)cc1,-2,15,7,-38,14,23
O=C(NC(=S)NC1CCCC1)c1ccccc1Br,24,17,25,3,18,17
COc1ccccc1C(=O)NNC(=O)c1csc(N2CCOCC2)n1,.,7,1,-1,-13,11
CC(C)(C)c1ccc(NC(=O)COC(=O)c2ccc(NS(=O)(=O)c3ccc(F)c(F)c3)cc2)cc1,30,5,-2,1,54*,14
CCCCn1cnc2c(oc3nc4c(cc32)CCCC4)c1=O,-7,-20,18,18,-1,23
CCN1CCc2c(sc(NC(=O)c3ccc(S(=O)(=O)N4CCCC4)cc3)c2C(=O)NC)C1,16,-5,7,7,50*,4
CC(OC(=O)CCNS(=O)(=O)c1ccccc1)C(=O)Nc1ccc(S(=O)(=O)N2CCCCC2)cc1 (stereo not drawn),.,.,.,10,.,.
O=C(Nc1nc2ccccc2[nH]1)c1cccc(Cl)c1,12,4,1,-20,64*,10
CC(C)C1C(c2ccccc2)N(C)C(c2ccccc2)CC1(O)c1ccccc1 (stereo not drawn),20,19,29,33,88*,42
O=C1/C(=N\S(=O)(=O)c2cccs2)C([n+]2ccc(CCCc3ccccc3)cc2)=C([O-])c2ccccc21,3,7,0,.,110*,10
O=S(=O)(Nc1cccc(-c2cn3c(n2)SCC3)c1)c1ccc(F)cc1F,4,12,7,.,-1,17
CCOC(=O)/C=C(\C)Sc1cc(O)c2ccccc2c1O,-20,.,.,-3,.,.
CC(C)(C)OC(=O)N1CCC(c2cc(=O)n3[nH]cc(C(=O)NC4CCCC4)c3n2)CC1,-38,8,-4,4,1,11
O=C(Nc1ccc(Cl)c(Cl)c1)c1csc(-c2ccccc2)n1,32,10,3,3,1,-2
CNCCCC12CCC(c3ccccc31)c1ccccc12,29*!,15,12,5,1,8
O=C(NCCc1ccccc1)C(=O)Nc1ccc([N+](=O)[O-])cc1,30*,18,3,-8,-10,3
